Out of some 3,200 compounds screened, about 110 (3.4%) showed an effect of 50% or more. For the sample, strong results were picked, then their nearest neighbours and some compounds at random.

In this assay the test system is T1, V. cholerae SAD30.
T1 construct: SAD30
The arrangement: species or system S. aureus MSSA476 (TSB) or V. cholerae SAD30 (LB); 384-well bacterial growth screen at 25 uM, OD600 relative to DMSO control. To be noted: relative growth, OD600, LB; 25 µM; inhibitor.
As for `NS(=O)(=O)c1cccc2cc(NC(=O)CCl)ccc12` [5-K16, 2-chloro-N-(5-sulfamoylnaphthalen-2-yl)acetamide], the “% of control remaining” value came out at 109.11%.

Take `C=CC(=O)Nc1cc(NC(=O)C2(OC)CCOC2)ccc1F` (stereo not shown) [3-D05, N-[4-fluoro-3-(prop-2-enamido)phenyl]-3-methoxyoxolane-3-carboxamide]: the “% of control remaining” value was 99.5001%. For the compound `Cc1noc(C)c1C(=O)CCl` [10-K13, 2-chloro-1-(3,5-dimethyl-1,2-oxazol-4-yl)ethan-1-one], the “% of control remaining” value is 23.0664%. As for `O=C(CCl)Cc1ccc(F)c(F)c1` [10-O17, 1-chloro-3-(3,4-difluorophenyl)propan-2-one], the figure is 19.3259%; as for `COc1ccc(C=C(C#N)C(=O)Nc2ccccc2)cc1` [8-A05, 2-cyano-3-(4-methoxyphenyl)-N-phenylprop-2-enamide], 91.9782%. With `Cc1cc(C=C(C#N)C(N)=O)c(C)n1-c1cccc2ccccc12` [9-I12, 2-cyano-3-[2,5-dimethyl-1-(naphthalen-1-yl)-1H-pyrrol-3-yl]prop-2-enamide] the figure was 52.4133%; with `C=CC(=O)N1CCC(C(=O)N[C@]2(C(=O)OC)CC[C@@H](C)CC2)CC1` [3-E17, methyl (1r,4r)-4-methyl-1-[1-(prop-2-enoyl)piperidine-4-amido]cyclohexane-1-carboxylate], 101.088%. With `Cc1cccc2[nH]cc(C(=O)CCl)c12` [10-H09, 2-chloro-1-(4-methyl-1H-indol-3-yl)ethan-1-one] the figure was 100.526%. On to `C=CC(=O)N1CCC(C(=O)N[C@H]2CC[C@@H]2O)(c2ccccc2)CC1` (racemic) [3-G08, rac-N-[(1R,2R)-2-hydroxycyclobutyl]-4-phenyl-1-(prop-2-enoyl)piperidine-4-carboxamide], for which the “% of control remaining” value is on record as 93.3248%. As for `Cc1cccc2nc(C3CCN(C(=O)C(C)Cl)CC3)oc12` (stereo not shown) [7-M12, 2-chloro-1-[4-(7-methyl-1,3-benzoxazol-2-yl)piperidin-1-yl]propan-1-one], the figure is 63.8361%; as for `CCCn1c(C)cc(C=C(C#N)C(=O)Nc2ccc3c(c2)OCO3)c1C` [9-G07, N-(1,3-dioxaindan-5-yl)-2-cyano-3-(2,5-dimethyl-1-propyl-1H-pyrrol-3-yl)prop-2-enamide], 88.5792%. As for `O=C1C=CC(=O)N1c1ccc(F)cc1` [10-M10, 1-(4-fluorophenyl)-2,5-dihydro-1H-pyrrole-2,5-dione], the figure is 16.8323%; as for `CCOc1ccc(C(=O)CCl)cc1` [10-F12, 2-chloro-1-(4-ethoxyphenyl)ethan-1-one], 15.1179%.

As for `C=CC(=O)N[C@H]1CCO[C@@H]1c1ccnn1C(C)C` (racemic) [3-K05, rac-N-[(2R,3R)-2-[1-(propan-2-yl)-1H-pyrazol-5-yl]oxolan-3-yl]prop-2-enamide], the “% of control remaining” value turned out to be 98.7943%. As for `O=C(CCl)c1cscn1` [10-L08, 2-chloro-1-(1,3-thiazol-4-yl)ethan-1-one], the figure is 0%; as for `C=CC(=O)N1CCN(S(=O)(=O)Cc2ccon2)CC1` [1-J07, 1-{4-[(1,2-oxazol-3-yl)methanesulfonyl]piperazin-1-yl}prop-2-en-1-one], 89.2377%. In the case of `C=CC(=O)NCc1c(Cl)c(C(F)(F)F)nn1C` [2-J07, N-{[4-chloro-1-methyl-3-(trifluoromethyl)-1H-pyrazol-5-yl]methyl}prop-2-enamide], the “% of control remaining” value came out at 87.88%. Regarding `O=C(CCl)Nc1c(Cl)cccc1C(F)(F)F` [5-B04, 2-chloro-N-[2-chloro-6-(trifluoromethyl)phenyl]acetamide], the “% of control remaining” value worked out at 98.0141%. With `C=CC(=O)NC(CO)c1ccnn1C` (stereo not drawn) [2-D17, N-[2-hydroxy-1-(1-methyl-1H-pyrazol-5-yl)ethyl]prop-2-enamide] the figure was 92.203%; with `N#CC(=Cc1ccc(-c2ccccc2Cl)o1)C(=O)N1CCCCC1` [8-F20, 3-[5-(2-chlorophenyl)furan-2-yl]-2-(piperidine-1-carbonyl)prop-2-enenitrile], 64.378%; with `O=C(CCl)Cc1ccc(F)cc1Cl` [10-E19, 1-chloro-3-(2-chloro-4-fluorophenyl)propan-2-one], 21.0403%. With `CCOc1ccc2nc(NC(=O)CCl)sc2c1` [4-L10, 2-chloro-N-(6-ethoxy-1,3-benzothiazol-2-yl)acetamide] the figure was 94.3714%. With `C=CC(=O)Nc1ccc(Cl)cc1F` [1-I10, N-(4-chloro-2-fluorophenyl)prop-2-enamide] the figure was 88.0419%; with `CCn1nc(C)c(CNC(=O)CCl)c1C` [7-P10, 2-chloro-N-[(1-ethyl-3,5-dimethyl-1H-pyrazol-4-yl)methyl]acetamide], 85.1148%.

On to `C=CC(=O)N1CCC(C(=O)N[C@H]2CCC[C@H]2O)CC1` [2-K04, N-[(1S,2R)-2-hydroxycyclopentyl]-1-(prop-2-enoyl)piperidine-4-carboxamide], for which the “% of control remaining” value is 95.9085%.

Regarding `CC(Cl)C(=O)N1CCN(C(=O)Cc2cccc(Cl)c2)C(C)C1` (stereo not drawn) [7-E20, 2-chloro-1-{4-[2-(3-chlorophenyl)acetyl]-3-methylpiperazin-1-yl}propan-1-one], the “% of control remaining” value was found to be 74.6737%. With `CC(Cl)C(=O)NCC1CN(c2nncs2)CCO1` (stereo not shown) [7-O03, 2-chloro-N-{[4-(1,3,4-thiadiazol-2-yl)morpholin-2-yl]methyl}propanamide] the figure was 90.798%.

With `Cc1cccc(NC(=O)NC(=O)CCl)c1C` [4-D21, 3-(2-chloroacetyl)-1-(2,3-dimethylphenyl)urea], the “% of control remaining” value amounted to 104.033%. With `CSc1cc(C(=O)CCl)ccc1NC(C)=O` [10-H08, N-[4-(2-chloroacetyl)-2-(methylsulfanyl)phenyl]acetamide] the figure was 25.2484%; with `CC1CN(c2ccc(NC(=O)C(C#N)=Cc3ccco3)cc2)CC(C)O1` (stereo not shown) [9-J09, 2-cyano-N-[4-(2,6-dimethylmorpholin-4-yl)phenyl]-3-(furan-2-yl)prop-2-enamide], 84.3644%. As for `C=CC(=O)NC(c1nc(C)cs1)C1CC1` (stereo not shown) [3-D21, N-[cyclopropyl(4-methyl-1,3-thiazol-2-yl)methyl]prop-2-enamide], the figure is 100.912%; as for `CCc1ccc(NC(=O)C(C#N)=Cc2cccnc2)cc1` [8-G04, 2-cyano-N-(4-ethylphenyl)-3-(pyridin-3-yl)prop-2-enamide], 83.8205%. Turning to `O=C(CCl)Cc1ccc(C(F)(F)F)cc1` [10-C19, 1-chloro-3-[4-(trifluoromethyl)phenyl]propan-2-one], the “% of control remaining” value is reported as 79.6415%.

For the compound `O=C(CCc1ccccc1)NC1CCN(C(=O)CCl)CC1` [5-L08, N-[1-(2-chloroacetyl)piperidin-4-yl]-3-phenylpropanamide], the “% of control remaining” value is listed as 100.704%.

Regarding `Cc1ccc(F)cc1NC(=O)CCl` [4-O03, 2-chloro-N-(5-fluoro-2-methylphenyl)acetamide], the “% of control remaining” value was 106.103%.

As for `CN1C=C(C(F)(F)F)C=CC1=C(C#N)C(=O)Nc1ccccc1F` [8-H20, 2-cyano-N-(2-fluorophenyl)-2-[1-methyl-5-(trifluoromethyl)-1,2-dihydropyridin-2-ylidene]acetamide], the “% of control remaining” value is listed as 66.9613%. As for `N#Cc1ccc(C(=O)CCl)cc1` [10-F10, 4-(2-chloroacetyl)benzonitrile], the figure is 0%; as for `C=CC(=O)N1CCC(C(=O)NCc2ccoc2C)CC1` [1-E14, N-[(2-methylfuran-3-yl)methyl]-1-(prop-2-enoyl)piperidine-4-carboxamide], 89.0882%; as for `CN(Cc1ccc(N(C)C)cc1)C(=O)CCl.Cl` [5-F06, 2-chloro-N-{[4-(dimethylamino)phenyl]methyl}-N-methylacetamide hydrochloride], 92.298%. With `CCCn1c(C)cc(C=C(C#N)C(=O)N2CCC2)c1C` [8-L08, 2-(azetidine-1-carbonyl)-3-(2,5-dimethyl-1-propyl-1H-pyrrol-3-yl)prop-2-enenitrile], the “% of control remaining” value was 60.707%. Turning to `O=C(CCl)c1c[nH]c(C(=O)N2CCCC2)c1` [10-A16, 2-chloro-1-[5-(pyrrolidine-1-carbonyl)-1H-pyrrol-3-yl]ethan-1-one], the “% of control remaining” value is reported as 108.475%. As for `C=CCNC(=O)C(C#N)=Cc1cccc2ccccc12` [9-L10, 2-cyano-3-(naphthalen-1-yl)-N-(prop-2-en-1-yl)prop-2-enamide], the figure is 88.3073%; as for `O=C(CCl)N1N=C(c2cccs2)CC1c1cccc(O)c1` (stereo not shown) [6-L04, 2-chloro-1-[5-(3-hydroxyphenyl)-3-(thiophen-2-yl)-4,5-dihydro-1H-pyrazol-1-yl]ethan-1-one], 102.076%. With `CC(Cl)C(=O)NCCC1=CCCCCC1` (stereo not shown) [5-N19, 2-chloro-N-[2-(cyclohept-1-en-1-yl)ethyl]propanamide] the figure was 88.2631%. With `O=C(CCl)NCCSc1ccccc1` [4-G21, 2-chloro-N-[2-(phenylsulfanyl)ethyl]acetamide] the figure was 113.522%; with `CC(Cl)C(=O)N(C)C[C@@H]1C[C@H](F)CN1c1ccnc(N(C)C)n1` (stereo partly drawn) [7-K16, 2-chloro-N-{[(2S,4S)-1-[2-(dimethylamino)pyrimidin-4-yl]-4-fluoropyrrolidin-2-yl]methyl}-N-methylpropanamide], 71.1052%; with `COc1ccccc1CN(C)C(=O)CCl` [6-C09, 2-chloro-N-[(2-methoxyphenyl)methyl]-N-methylacetamide], 89.7905%. `CCc1cccc2c(C(=O)CCl)c[nH]c12` [10-C12, 2-chloro-1-(7-ethyl-1H-indol-3-yl)ethan-1-one]: the “% of control remaining” value is listed as 24.3133%. As for `CC(CO)(Cc1ccc(F)cc1)NC(=O)CCl` (stereo not shown) [7-F06, 2-chloro-N-{2-[(4-fluorophenyl)methyl]-1-hydroxypropan-2-yl}acetamide], the figure is 78.5065%.

The values above are taken from PMC11995724, “Antibiotic target discovery by integrated phenotypic and activity-based profiling of electrophilic fragments” (Cell chemical biology, 2025).
